This is an account of results in PubChem BioAssay (NCI).

Some test systems named below: HCT-15 colon; HT29 colon; SNB-75 CNS; SNB-19 CNS; U251 CNS; PC-3 prostate; SK-MEL-5 melanoma; UACC-62 melanoma; LOX IMVI melanoma; SK-MEL-28 melanoma; SK-MEL-2 melanoma; EKVX NSCLC; UO-31 renal; TK-10 renal; ACHN renal; CAKI-1 renal; A498 renal; CCRF-CEM leukemia; MOLT-4 leukemia; SN12C renal.
Assay in all cases: NCI-60 one-dose screen, 48 h (100 = growth as untreated, 0 = no growth, -100 = all killed)
Common to all, as to settings: 10 µM

This is part of a sample that, as a whole, favours compounds with a hit. Of some 83,000 tested, about 20% had one in any assay.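 Negative percent growth values reflect cell death: -40 means 40% of the cells present at the start died, and -100 means all died.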 Unmarked numbers belong to inactive results. Calls of active or inactive are those of the source. The calls were made as follows: active = growth percent below 10; inactive = the rest.

In the case of `CC1=N/C(=C\c2ccc(N(C)C)cc2)C(=O)N1CCc1ccc(S(N)(=O)=O)cc1`, the growth in the experiment on HCT-15 colon is 104%; in the experiment with HT29 colon it was 105%; with SNB-75 CNS, 77.8%; with SNB-19 CNS, 95.2%; in the experiment with U251 CNS, 91.8%; in the experiment with PC-3 prostate, 96.7%. Moreover, the growth with SK-MEL-5 melanoma is 97.8%; with UACC-62 melanoma, 93.7%; in the experiment with LOX IMVI melanoma, 98.1%; in the experiment with SK-MEL-28 melanoma, 117%; in the experiment with SK-MEL-2 melanoma it was 97.9%; in the experiment on EKVX NSCLC, 95.2%. Besides, the growth in the experiment on UO-31 renal is 87.9%; in the experiment on TK-10 renal, 110%; in the experiment with ACHN renal, 105%; in the experiment on CAKI-1 renal it was 88.3%; with A498 renal, 102%; in the experiment with CCRF-CEM leukemia, 88.4%. Besides, in the experiment on MOLT-4 leukemia, the growth is 93.6%.

Consider `N#Cc1c(NC(=O)c2ccc(C(F)(F)F)cc2)sc2c1CCC(O)=C2`, for which the growth in the experiment with HCT-15 colon was 9.23% (active); in the experiment on HT29 colon, 38.2%; with SNB-75 CNS, -3.93% (active); with SNB-19 CNS, 55.9%; in the experiment with U251 CNS, 28.2%; in the experiment with PC-3 prostate, 49.2%. Moreover, the growth in the experiment on SK-MEL-5 melanoma was -28.8% (active); with UACC-62 melanoma, 13.8%; with LOX IMVI melanoma, 23.9%; in the experiment with SK-MEL-28 melanoma, 41.6%; with SK-MEL-2 melanoma, 8.44% (active); with EKVX NSCLC, 16.9%. The growth in the experiment on UO-31 renal was 23.9%; in the experiment on TK-10 renal, 71.9%; in the experiment on ACHN renal it was 44.1%; in the experiment on CAKI-1 renal, 31.9%; in the experiment on A498 renal, 74.2%; in the experiment with CCRF-CEM leukemia, 6.68% (active). In the experiment on MOLT-4 leukemia, the growth was 13.8%.

With `COc1cc(C2CC(c3ccc(C)cc3)=Nc3c(N)nc(N)nc3N2)ccc1Oc1nc(Nc2ccc(F)cc2)nc(N(C)C)n1` (stereo unspecified), the growth in the experiment on HCT-15 colon was 14.9%; with HT29 colon, 9.46% (active); in the experiment on SNB-75 CNS, 104%; in the experiment with SNB-19 CNS it was 66.7%; in the experiment on U251 CNS, 52.2%; in the experiment on PC-3 prostate it was 45.6%. The growth in the experiment on SK-MEL-5 melanoma was -100% (active); with UACC-62 melanoma it was 77.7%; with LOX IMVI melanoma, -77.8% (active); in the experiment on SK-MEL-28 melanoma, 88.3%; with SK-MEL-2 melanoma, 72.9%; in the experiment with EKVX NSCLC, 70.1%. In addition, the growth is 68.6% with SN12C renal; 101% in the experiment with TK-10 renal; 47.1% in the experiment on ACHN renal; 49.4% with CAKI-1 renal; 96.5% in the experiment on A498 renal; 47.1% in the experiment with CCRF-CEM leukemia. Further, in the experiment with MOLT-4 leukemia, the growth was 13.2%.

With `CN(C(=O)c1ccc(C(F)(F)F)cc1C(F)(F)F)c1sc2c(c1C#N)CCC(=O)C2`, the growth is 10.4% in the experiment on HCT-15 colon; 106% in the experiment with HT29 colon; 105% in the experiment on SNB-75 CNS; 88.7% in the experiment on SNB-19 CNS; -11.7% (active) with U251 CNS; 0.435% (active) in the experiment with PC-3 prostate. Besides, the growth in the experiment with SK-MEL-5 melanoma is 25.9%; in the experiment on UACC-62 melanoma, 55.7%; with LOX IMVI melanoma, 29.2%; in the experiment with SK-MEL-28 melanoma it was 106%; in the experiment on SK-MEL-2 melanoma it was 96.8%; in the experiment on EKVX NSCLC it was 73.7%. Also, the growth in the experiment with UO-31 renal is 62.4%; in the experiment on TK-10 renal, 94.2%; with ACHN renal, 82.7%; in the experiment on CAKI-1 renal, 61.3%; with A498 renal, 125%; in the experiment on CCRF-CEM leukemia it was -0.48% (active). Moreover, in the experiment on MOLT-4 leukemia, the growth is 36.4%.

As for `Cc1nc2c(cnn2-c2ccccc2)c(=O)n1-c1ccc(NC(=O)c2ccc(F)cc2)cc1`, the growth in the experiment on HCT-15 colon is 66.1%; in the experiment on HT29 colon it was 63.5%; with SNB-75 CNS it was 64.5%; in the experiment on SNB-19 CNS, 80.4%; with U251 CNS, 81.1%; in the experiment with PC-3 prostate it was 53.1%. In addition, the growth is -15.4% (active) in the experiment on SK-MEL-5 melanoma; 63.1% in the experiment with UACC-62 melanoma; 61.8% with LOX IMVI melanoma; 83.8% in the experiment on SK-MEL-28 melanoma; 77.9% with SK-MEL-2 melanoma; 30.2% in the experiment on EKVX NSCLC. In addition, the growth in the experiment with SN12C renal is 74.4%; in the experiment with TK-10 renal, 71%; with ACHN renal, 61%; in the experiment with A498 renal, 86.8%; in the experiment on CCRF-CEM leukemia, 34.8%; in the experiment with MOLT-4 leukemia, 5.38% (active).

In the case of `CCCCCCCCCCCCCCCCCCCC(=O)NCCc1c[nH]c2ccc(OC(=O)NOCCOCCOCCOCCOCCOCCOCCOCCOCCOCCOCCOCCOCCOCCOCCOCCOCCOCCOCCOCCOCCOCCOC)cc12`, the growth is 77.7% in the experiment on HCT-15 colon; -71.8% (active) in the experiment on HT29 colon; 37.3% with SNB-75 CNS; 22.3% in the experiment on SNB-19 CNS; -16.8% (active) in the experiment with U251 CNS; 6.43% (active) in the experiment on PC-3 prostate. Also, the growth in the experiment on SK-MEL-5 melanoma was -16.3% (active); in the experiment with UACC-62 melanoma, -69.4% (active); in the experiment with LOX IMVI melanoma it was -90.7% (active); in the experiment on SK-MEL-28 melanoma it was -2.99% (active); with SK-MEL-2 melanoma it was -68.5% (active); in the experiment on EKVX NSCLC, 35.6%. The growth is -17.4% (active) in the experiment on SN12C renal; 51.2% in the experiment on TK-10 renal; 40.7% in the experiment with ACHN renal; 7.27% (active) in the experiment on CAKI-1 renal; 63.1% with A498 renal; -11.7% (active) with MOLT-4 leukemia.

Take `Cc1ccc(CNC(=O)Cc2ccc3c(c2)CN(C2CCC(=O)NC2=O)C3=O)cc1` (stereo unspecified): the growth with HCT-15 colon was -20.1% (active); in the experiment with HT29 colon, 24.6%; with SNB-75 CNS it was -16.8% (active); with SNB-19 CNS, 4% (active); in the experiment on U251 CNS, 55.5%; in the experiment on PC-3 prostate it was 10.4%. Moreover, the growth is -70.5% (active) with SK-MEL-5 melanoma; 40.6% in the experiment with UACC-62 melanoma; 71.4% with LOX IMVI melanoma; 22% with SK-MEL-28 melanoma; 0.232% (active) in the experiment on SK-MEL-2 melanoma; 54.5% in the experiment with EKVX NSCLC. In addition, the growth is 4.57% (active) in the experiment on SN12C renal; 33.2% with TK-10 renal; 30.5% in the experiment with ACHN renal; 52.6% with CAKI-1 renal; -9.84% (active) in the experiment with A498 renal; 8.32% (active) with CCRF-CEM leukemia. The growth in the experiment on MOLT-4 leukemia was -24.9% (active).
